Experiment [1] has as its system Plasmodium falciparum Sir2 (PF13_0152, Sir2A). In words: Plasmodium falciparum Sir2A binding compounds – biochemical, small-molecule microarray, 635 nm fluorescence, primary screen (AID 1098).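 Further: score merges spot fluorescence intensity with its signal-to-noise ratio.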 The conditions noted are these: fluorescence 635 nm, higher = more signal.
The nature of experiment [2]: probe aDKK1 binding to arrayed compounds – biochemical, biotinylated probe, 635/667 nm fluorescence, primary screen (AID 1099).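 Further: score merges 667nm spot fluorescence with signal to noise across triplicate slides.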 The conditions noted are these: small-molecule microarray, higher = more signal.
A short description of experiment [3]: probe aCHRDL2 binding to arrayed compounds – biochemical, biotinylated probe, 635/667 nm fluorescence, primary screen (AID 1100). The conditions noted are these: small-molecule microarray, higher = more signal.
Experiment [4] in a line: change in splice reporter luminescence, either direction, cell-based, HEK293, spliceosome inhibition project, primary screen (AID 1101).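 Further: HEK293 cells carrying a splicing-competent luciferase reporter gene; test concentration not given here.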 The conditions noted are these: HEK293 splicing luciferase reporter, 24 h, higher = more signal, called active from +8 up or from −8 down.
The target of experiment [5] is Fibroblast growth factor 10 (Homo sapiens) (UniProt O15520). In words: compounds binding fibroblast growth factor 10 – biochemical, small-molecule microarray, 635 nm fluorescence, primary screen (AID 1102). The settings on record: FGF10 binding, fluorescence 635 nm, higher = more signal.
Fibroblast growth factor 10 (Homo sapiens), sequence (O15520 whole entry, looked up): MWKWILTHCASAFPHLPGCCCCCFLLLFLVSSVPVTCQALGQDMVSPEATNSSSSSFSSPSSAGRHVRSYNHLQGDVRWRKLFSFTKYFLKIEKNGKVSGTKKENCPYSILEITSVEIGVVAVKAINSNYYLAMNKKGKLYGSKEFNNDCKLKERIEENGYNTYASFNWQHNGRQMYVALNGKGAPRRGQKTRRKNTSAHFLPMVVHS
Experiment [6] relates to glycogen synthase kinase-3 (GSK3A per assay name; protocol says GSK3B). The experiment can be described thus: compounds binding glycogen synthase kinase-3 – biochemical, small-molecule microarray, 635 nm fluorescence, GSK3A, primary screen (AID 1103). Further: the record names both GSK3A and GSK3B. The settings on record: fluorescence 635 nm, higher = more signal.
For experiment [7], the target named is Epidermal growth factor receptor (Homo sapiens) (UniProt P00533). In words: compounds binding epidermal growth factor receptor – biochemical, small-molecule microarray, 635 nm fluorescence, primary screen (AID 1104).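 Further: score merges 667 nm emission intensity with spot signal to noise over triplicate slides.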 The settings on record: EGFR binding, higher = more signal.
Epidermal growth factor receptor (Homo sapiens), sequence (P00533 whole entry, looked up): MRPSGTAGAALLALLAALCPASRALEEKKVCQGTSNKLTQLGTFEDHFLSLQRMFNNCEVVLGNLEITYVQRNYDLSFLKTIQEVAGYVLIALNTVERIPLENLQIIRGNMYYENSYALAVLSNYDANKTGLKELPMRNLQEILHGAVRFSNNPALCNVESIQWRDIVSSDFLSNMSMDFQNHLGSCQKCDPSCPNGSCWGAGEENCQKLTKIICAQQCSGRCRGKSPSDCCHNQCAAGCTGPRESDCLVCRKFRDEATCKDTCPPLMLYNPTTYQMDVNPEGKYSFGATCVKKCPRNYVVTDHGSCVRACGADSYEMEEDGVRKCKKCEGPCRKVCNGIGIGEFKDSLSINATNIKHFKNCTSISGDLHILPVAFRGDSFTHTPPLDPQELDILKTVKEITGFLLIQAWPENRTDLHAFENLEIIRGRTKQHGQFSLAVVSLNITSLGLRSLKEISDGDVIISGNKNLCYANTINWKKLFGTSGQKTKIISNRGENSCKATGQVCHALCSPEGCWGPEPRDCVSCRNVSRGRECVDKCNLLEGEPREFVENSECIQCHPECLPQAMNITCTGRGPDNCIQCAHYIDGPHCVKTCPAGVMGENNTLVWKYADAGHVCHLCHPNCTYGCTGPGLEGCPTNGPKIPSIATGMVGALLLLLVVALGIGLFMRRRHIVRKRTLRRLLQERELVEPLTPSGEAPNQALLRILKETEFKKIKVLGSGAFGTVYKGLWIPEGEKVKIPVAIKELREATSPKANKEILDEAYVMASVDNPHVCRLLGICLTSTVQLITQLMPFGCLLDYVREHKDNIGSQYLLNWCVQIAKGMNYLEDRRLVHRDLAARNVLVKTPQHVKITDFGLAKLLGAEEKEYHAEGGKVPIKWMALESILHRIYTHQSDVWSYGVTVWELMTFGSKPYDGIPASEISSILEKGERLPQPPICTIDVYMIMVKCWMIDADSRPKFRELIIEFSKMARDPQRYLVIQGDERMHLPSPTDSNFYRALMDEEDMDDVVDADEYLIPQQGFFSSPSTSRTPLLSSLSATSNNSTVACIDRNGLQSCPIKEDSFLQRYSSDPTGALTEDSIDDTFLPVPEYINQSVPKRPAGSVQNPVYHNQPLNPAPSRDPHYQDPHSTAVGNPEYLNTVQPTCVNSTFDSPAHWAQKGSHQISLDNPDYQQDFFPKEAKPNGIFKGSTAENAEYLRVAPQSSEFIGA
Experiment [8] addresses Follistatin-related protein 3 (Homo sapiens) (UniProt O95633). The experiment can be described thus: compounds binding follistatin-related protein 3 – biochemical, small-molecule microarray, 635 nm fluorescence, primary screen (AID 1105).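 Further: score merges emission near 667 nm and signal to noise per printed spot across three slides.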 The settings on record: FSTL3 binding, higher = more signal.
The target of experiment [9] is Dickkopf-related protein 1 (Homo sapiens) (UniProt O94907). In words: small molecules binding DKK1 protein – biochemical, small-molecule microarray, 635 nm fluorescence scan, primary screen (AID 1106).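 Further: score merges emission near 667 nm with signal to noise over three replicate slides.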 The conditions noted are these: higher = more signal.
Dickkopf-related protein 1 (Homo sapiens), sequence (O94907 whole entry, looked up): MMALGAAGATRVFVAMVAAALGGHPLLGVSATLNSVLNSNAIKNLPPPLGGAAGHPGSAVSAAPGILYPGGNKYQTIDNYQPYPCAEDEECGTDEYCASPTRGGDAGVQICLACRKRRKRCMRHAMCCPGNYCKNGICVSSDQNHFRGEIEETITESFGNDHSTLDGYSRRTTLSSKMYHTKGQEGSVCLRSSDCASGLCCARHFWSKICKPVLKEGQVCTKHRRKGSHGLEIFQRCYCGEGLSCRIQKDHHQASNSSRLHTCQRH
Experiment [10] deals with Inhibin beta A chain (activin A). The experiment can be described thus: small molecules binding activin A – biochemical, small-molecule microarray, 635 nm fluorescence scan, primary screen (AID 1107).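 Further: mouse activin A protein probed at 4.33 µg/mL on printed slides; score merges bound-protein fluorescence near 667 nm with spot signal-to-noise.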 The conditions noted are these: INHBA, higher = more signal.
Experiment [11] concerns Human papillomavirus type 1a protein E7 (residues 44-93). The experiment can be described thus: small molecules binding HPV E7 44-93 – biochemical, small-molecule microarray, residues 44-93, 635 nm fluorescence, primary screen (AID 1108).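 Further: E7 fragment applied at 1 µg/mL in TBST for 1 h at 4 C; score combines spot fluorescence with its signal to noise ratio.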 The settings on record: fluorescence 635 nm, higher = more signal.
A short description of experiment [12]: hepatitis C replication reporter changes, two-sided – Huh7 cells, luciferase reporter, HCV replication inhibitor project, primary screen (AID 1109).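 Further: huh7 hepatoma cells harbouring a luciferase neomycin HCV replicon reporter; luciferase luminescence as measure of HCV replicon replication; test concentration not given here.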 The settings on record: Huh7 HCV replicon luciferase reporter, 48 h; higher = more signal.
Experiment [13] addresses Left-right determination factor 2 (Homo sapiens) (UniProt O00292). The experiment can be described thus: small molecules binding LEFTY2 protein – biochemical, small-molecule microarray, 635 nm fluorescence scan, primary screen (AID 1110). The settings on record: higher = more signal.
Experiment [14] addresses Calmodulin-1 (Homo sapiens) (UniProt P0DP23). In words: small molecules binding calmodulin-1 with EGTA – biochemical, small-molecule microarray, Cy5-labelled CALM1, profiling panel (AID 1111).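 Further: labelled calmodulin applied in Tris saline Tween buffer holding calcium plus EGTA and DTT.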 The conditions noted are these: Cy5-CALM1 binding fluorescence, higher = more signal.
Experiment [15] has the same target. In words: small molecules binding Ca-loaded calmodulin-1 – biochemical, small-molecule microarray, Cy5-labelled CALM1, plus calcium, artefact control for SMM control-protein annotation, profiling panel (AID 1112).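 Further: score merges spot fluorescence with signal to noise from triplicate slides.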 The settings on record: Cy5-CALM1 binding fluorescence, higher = more signal.
Experiment [16] can be described thus: probe aWnt5a binding to arrayed compounds – biochemical, biotinylated probe, 635/667 nm fluorescence, primary screen (AID 1113).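 Further: score merges 667 nm fluorescence intensity with signal-to-noise per printed feature.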 The conditions noted are these: small-molecule microarray, higher = more signal.
The nature of experiment [17]: probe aShh binding to arrayed compounds – biochemical, biotinylated probe, 635/667 nm fluorescence, primary screen (AID 1114).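 Further: probe is biotin-labelled aShh protein from a stem cell growth factor screen; measures binding of labelled protein to compounds printed on the slide; score merges feature fluorescence at 667 nm with signal-to-noise.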 The settings on record: small-molecule microarray, higher = more signal.
Experiment [18] is described as follows: probe aNog binding to arrayed compounds – biochemical, biotinylated probe, 635/667 nm fluorescence, primary screen (AID 1115).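 Further: probe is biotinylated aNog protein used at 0.15 µg/mL for 1 h at 4 C; z-score combines 667 nm fluorescence of each spot with its signal to noise.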 The conditions noted are these: small-molecule microarray, higher = more signal.
Experiment [19] has as its target Torsin-1A-interacting protein 1 (Homo sapiens) (UniProt Q5JTV8). The experiment can be described thus: compound microarray binding of lysate hLAP1 – cell lysate, small-molecule microarray, COS7 lysate, 635/667 nm fluorescence, primary screen (AID 1116). The conditions noted are these: 635 nm fluorescence, higher = more signal.
For experiment [20], the target named is Alpha-bungarotoxin (Bungarus multicinctus) (UniProt P60615). The experiment can be described thus: compounds binding labelled alpha-BTX control protein – biochemical, small-molecule microarray, Alexa647 label, 635/667 nm fluorescence, artefact control for SMM control protein annotation, profiling panel (AID 1117). The conditions noted are these: alpha-BTX-A647 binding fluorescence, higher = more signal.
Alpha-bungarotoxin (Bungarus multicinctus), sequence (P60615 whole entry, looked up): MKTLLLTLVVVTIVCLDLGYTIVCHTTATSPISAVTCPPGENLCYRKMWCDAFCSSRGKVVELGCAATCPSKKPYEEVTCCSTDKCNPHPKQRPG

Active and inactive are the calls of the source.

Follistatin-related protein 3 (Homo sapiens), sequence (O95633 whole entry, looked up): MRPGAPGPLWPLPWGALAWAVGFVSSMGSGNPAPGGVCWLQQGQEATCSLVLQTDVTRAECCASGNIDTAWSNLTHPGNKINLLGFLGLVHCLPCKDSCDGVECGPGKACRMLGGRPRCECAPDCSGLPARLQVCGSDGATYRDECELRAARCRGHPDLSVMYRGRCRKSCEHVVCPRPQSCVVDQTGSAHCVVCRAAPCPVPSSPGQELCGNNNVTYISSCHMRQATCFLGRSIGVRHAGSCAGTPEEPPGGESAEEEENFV
Torsin-1A-interacting protein 1 (Homo sapiens), sequence (Q5JTV8 whole entry, looked up): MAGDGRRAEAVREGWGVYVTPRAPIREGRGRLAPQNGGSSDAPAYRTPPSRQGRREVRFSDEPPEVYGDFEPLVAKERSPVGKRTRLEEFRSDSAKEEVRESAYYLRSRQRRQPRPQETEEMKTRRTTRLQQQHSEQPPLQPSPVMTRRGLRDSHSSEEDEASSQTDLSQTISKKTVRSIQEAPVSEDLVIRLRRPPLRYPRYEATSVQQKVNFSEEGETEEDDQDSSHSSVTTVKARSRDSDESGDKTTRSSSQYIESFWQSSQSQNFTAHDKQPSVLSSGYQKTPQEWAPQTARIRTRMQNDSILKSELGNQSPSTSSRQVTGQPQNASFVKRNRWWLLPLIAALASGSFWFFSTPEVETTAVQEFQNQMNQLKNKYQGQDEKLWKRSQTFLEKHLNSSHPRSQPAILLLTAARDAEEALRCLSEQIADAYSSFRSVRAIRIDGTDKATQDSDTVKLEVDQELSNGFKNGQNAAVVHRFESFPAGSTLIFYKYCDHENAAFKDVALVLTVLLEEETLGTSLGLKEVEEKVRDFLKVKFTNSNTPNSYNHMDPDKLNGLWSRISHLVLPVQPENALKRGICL
Left-right determination factor 2 (Homo sapiens), sequence (O00292 whole entry, looked up): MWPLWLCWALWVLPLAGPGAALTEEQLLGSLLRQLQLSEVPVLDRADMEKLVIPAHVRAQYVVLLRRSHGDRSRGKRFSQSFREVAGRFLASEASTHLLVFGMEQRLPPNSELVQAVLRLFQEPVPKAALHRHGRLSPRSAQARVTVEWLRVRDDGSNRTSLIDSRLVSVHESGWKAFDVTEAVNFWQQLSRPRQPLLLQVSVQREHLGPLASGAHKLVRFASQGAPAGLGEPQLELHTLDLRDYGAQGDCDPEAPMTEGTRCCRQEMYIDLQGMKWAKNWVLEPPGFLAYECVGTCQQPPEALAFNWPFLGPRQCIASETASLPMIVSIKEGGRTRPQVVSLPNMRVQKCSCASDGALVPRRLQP

As to `[N-]=[N+]=Nc1ccccc1C[C@@]1(C(N)=O)N=C(c2ccc(OCCCO)cc2)O[C@@H]1c1ccccc1`, the composite z-score in experiment [1] was 0.616; in experiment [2], 1.53; in experiment [3] it was 1.3; in experiment [5], -0.0111; in experiment [6] it was -0.0514; in experiment [7], -0.874. The composite z-score was -0.0838 in [8]; -0.82 in experiment [9]; 1.34 in [10]; 0.692 in [11]; -1.09 in experiment [13]; 1.7 in experiment [14]. In addition, the composite z-score in experiment [15] is 0.824; in [16], -0.0445; in [17] it was 0.456; in [18], 0.662; in experiment [19] it was 1.26; in experiment [20] it was 0.546. Further, the z-score was -1.23 (inactive) in experiment [4] and -2.38 in [12].
`COC(=O)[C@@]1(Cc2ccc(F)cc2)[C@H]2c3cc(C(=O)N(C)C)n(Cc4ccc(OC)c(OC)c4)c3C[C@H]2CN1C(=O)c1ccccc1`: the composite z-score is -0.236 in experiment [1]; 1.08 in experiment [2]; 0.43 in experiment [3]; 0.495 in [5]; -1.21 in experiment [6]; 0.278 in [7]. Further, the composite z-score in experiment [8] is -0.32; in experiment [9] it was -0.686; in [10] it was 0.939; in experiment [11], 0.0897; in [13] it was -0.137; in experiment [14] it was 0.482. Besides, the composite z-score was found to be 0.0167 in experiment [15]; 0.0833 in experiment [16]; 0.299 in experiment [17]; 0.338 in experiment [18]; 0.0894 in [19]; 0.0611 in experiment [20]. Further, the values for the z-score in experiment [4] and in experiment [12] were -3.2 (inactive) and -1.44, respectively.
For `COc1ccc(O[C@H]2C=C[C@@H](c3ccccc3)O[C@@H]2COC(=O)CCC(C)=NO[C@H](C)c2cn([C@@H]3COC[C@H]3O)nn2)cc1`, the composite z-score in experiment [1] is 0.716; in experiment [2], -0.226; in experiment [3], -0.791; in [5] it was 0.39; in experiment [6] it was 0.387; in experiment [7] it was 0.562. Also, the composite z-score in experiment [8] is 0.706; in [9], 0.583; in [10] it was -0.298; in experiment [11], 0.765; in experiment [13], 0.51; in [14] it was -0.121. In addition, the composite z-score in experiment [15] was -0.686; in [16], -0.119; in [17] it was 0.0062; in experiment [18], -0.185; in experiment [19], 0.68; in experiment [20] it was 1.19. For the same molecule, the z-score is -1.25 (inactive) in experiment [4] and -2.82 in [12].
With `COCCOC(=O)N1C(=O)[C@@]2(c3cc(C#Cc4ccc(OC)cc4)ccc31)[C@H](C(=O)N1CCN(c3ncccn3)CC1)[C@H]1C(=O)O[C@H](c3ccccc3)[C@H](c3ccccc3)N1[C@@H]2c1ccc(OCCO)cc1`, the composite z-score in experiment [1] turned out to be 0.593; in [2], 0.61; in experiment [3] it was 0.628; in experiment [5], 0.968; in experiment [6], 0.043; in experiment [7] it was 0.624. In addition, the composite z-score in [8] amounted to 1.11; in [9] it was 1.19; in experiment [10], 1.03; in experiment [11] it was 1.4; in experiment [13], 0.64; in experiment [14] it was 0.766. Further, the composite z-score in experiment [15] is 0.397; in [16] it was 0.101; in [17], -0.229; in experiment [18], 1.26; in experiment [19] it was -0.109; in experiment [20], 0.598. Also, the z-score is 0.688 (inactive) in experiment [4] and -1.56 in experiment [12].
Consider `CC(C)[C@@H](OCc1ccccc1)[C@H](C)C=NO[C@H](C)c1cn([C@H](CO)Cc2ccccc2)nn1`, for which the composite z-score in experiment [1] was 0.45; in experiment [2] it was -0.25; in [3], -0.566; in experiment [5], 0.503; in [6] it was 0.562; in experiment [7] it was 0.173. The composite z-score in [8] is 0.474; in [9], 0.804; in [10], -0.172; in experiment [11], 0.639; in [13], 0.521; in experiment [14] it was -0.211. Besides, the composite z-score is -0.669 in [15]; -0.156 in [16]; -0.0709 in [17]; -0.216 in [18]; 0.113 in experiment [19]; 0.263 in experiment [20]. Besides, the z-score in experiment [4] is -0.652 (inactive); in experiment [12], -2.09.

The values are drawn from PubChem BioAssay.
